In PubChem BioAssay (NCI):
Compounds without any hit were thinned out: in the full panel of roughly 83,000, 20% have a hit.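 48-hour exposure, single concentration, 96-well plates; percent growth endpoint where 0 means no net growth. Active: below 10.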 Unmarked numbers belong to inactive results. The source made the active and inactive calls.

system: MDA-MB-468 breast; test: NCI-60 one-dose screen, 48 h (100 = growth as untreated, 0 = no growth, -100 = all killed); details: 10 µM unless noted

| Structure (SMILES) | growth |
| --- | --- |
| O=[N+]([O-])/C(=C\c1ccco1)c1ccccc1Cl | 55.7% |
| CC1=C(C(=O)OC(C)C)C(c2ccc3c(c2)OCO3)NC(=S)N1 (stereo not given) | 115% |
| CCOc1nc(-c2ccco2)n2nc(-c3ccco3)cc2n1 | -5.05% (active) |
| COc1cc2cc(Oc3ccc(NC(=O)Nc4cc(C(F)(F)F)cc(C(F)(F)F)c4)cc3)c(C)nc2cc1OCCN1CCCCC1 | -78.6% (active) |
| CC(C)=CCc1cc2c(cc1O)C1=C(C(=O)C3=C(NCCS3(=O)=O)C1=O)C(C=C(C)C)O2 (stereo not given) | -20.7% (active) |
| Cc1csc(-c2ccc3c(c2)COC3(CCCN(C)C)c2ccc(F)cc2)c1 (stereo not given) | 31.1% |
| CN1CCN(Cc2ccc(NC(=O)c3cncc(C#Cc4cnc5ccc(OC6CCOCC6)nn45)c3)cc2C(F)(F)F)CC1 | -62.5% (active) |
| N#Cc1c(-c2ccc(F)cc2)nc(N=Nc2c(O)[nH]c3ccc(Cl)cc23)nc1N1CCOCC1 | 47.1% |
| CC(C)[O-].CC(C)[O-].CN(CCN(C)Cc1cc(F)cc(F)c1[O-])Cc1cc(F)cc(F)c1[O-].[Ti+4] | -36.8% (active) |
| Cc1nn(-c2ccccc2)c(N)c1N=C1NC(=O)/C(=C/c2ccc(Br)cc2)S1 | 86.6% |
| COc1ccc(-c2nc3sccn3c2-c2ccnc(NCCCNS(=O)(=O)c3ccc(C)cc3)n2)cc1 | 37.9% |
| Cc1ccc(S(=O)(=O)OC[C@]23CCC(C)(C)C[C@H]2C2=CC[C@@H]4[C@@]5(C)CCCNC(C)(C)[C@@H]5CC[C@@]4(C)[C@]2(C)CC3)cc1 | -35.1% (active) |
| Cc1ccccc1-c1cc(-c2ccc(Br)s2)[nH]c(=O)c1C#N | 96.4% |
| O=C(Nc1cc(-c2cccnc2)nc(NCCCN2CCOCC2)n1)c1cc(Br)cc(C(F)(F)F)c1 | 52.8% |
| OCCN1CCN(CCCN2c3ccccc3Sc3ccc(C(F)(F)F)cc32)CC1 | -47.1% (active) |
| Ic1ccccc1-c1ccccc1 | 103% |
| Cc1c(Cl)c(C)c(Cc2c(C)c(Cl)c(C)c(Cl)c2O)c(O)c1Cl | -8.25% (active) |
| OC(CNC1CCCC1)Cn1c2ccccc2c2ccccc21 (stereo not given) | -21.2% (active) |

| Structure (SMILES) | growth |
| --- | --- |
| CN(C)CCCNc1c2ccccc2nc2c1oc1ccc(Cl)cc12 | 5.14% (active) |
| Cc1ccc(C(=O)/C=C/c2ccccc2)s1 | 89.7% |
| O=C(Nc1nc(-c2ccccc2)cs1)c1cc(O)c(O)c(O)c1 | 46.3% |
| C=C(C)[C@@H]1CC[C@]2(CN)CC[C@]3(C)[C@H](CC[C@@H]4[C@@]5(C)CCC(N)[C@@](C)(CO)[C@@H]5CC[C@]43C)[C@@H]12 (stereo not given in full) | -86.6% (active) |
| COc1cccc(-c2nc3sccn3c2/C=C/C(=O)c2ccc(C(F)(F)F)cc2)c1 | 75.6% |
| O=Cc1cc2ccccc2nc1Oc1ccc(C(F)(F)F)cc1 | 90.7% |
| C#CCOc1ccc2ncnc(Nc3cccc(CNC(=O)C=C)c3)c2c1 | 89.2% [8.25 µM] |
| CNC(=O)c1cccc2cc(Oc3ccnc4cc(OCC5(N)CC5)c(OC)cc34)ccc12 | 74.6% |
| COc1ccc(CCNc2nc3c(c(=O)n(Cc4ccc(Br)cc4)c(=O)n3C)n2C)cc1OC | 109% |
| C[C@@H]1CC[C@@H]2[C@@H]1[C@H](OC(=O)/C=C/c1ccccc1)[C@]1(CCCOCCOCCOCCOC(=O)CCCC[C@@H]3SC[C@@H]4NC(=O)N[C@@H]43)C[C@@H](OC(=O)CO)[C@@]2(C)O1 | 111% |
| CN1CCN(C(=O)OCc2ccc3c(Cl)cc(Cl)c(O)c3n2)CC1 | 67.1% |
| NC(N)=N/N=C(/c1ccccc1)c1ccc(N)cc1 | 119% |
| Cc1cccc([N+](=O)[O-])c1Cl | 92.4% |
| COCCN1CCN(Cc2ccc(-c3n[nH]c4c3C(=O)c3c(NC(=O)NN5CCOCC5)cccc3-4)cc2)CC1 | -45.1% (active) |
| CC1=NNC(=O)C1C (stereo not given) | 95.8% |
| C=CCN(CC=C)C(=O)[C@H](CC)[C@@H]1CC[C@@H](C)[C@@H]([C@H](C)[C@@H](O)[C@@H](C)C(=O)[C@H](CC)C2O[C@]3(C=CC(=O)[C@]4(CC[C@@](C)([C@H]5CC[C@](O)(CC)[C@H](C)O5)O4)O3)[C@H](C)C[C@@H]2C)O1 (stereo not given in full) | -17.4% (active) |
| O=[N+]([O-])CC(c1ccccc1F)c1c[nH]c2ccccc12 (stereo not given) | 44% |
